These results are taken from PubChem BioAssay AID1224921 (Broad Institute, 2016).

Out of some 1,400 compounds screened, about 350 (25%) were called active. Another 2% or so got no clear call; they are omitted. How the calls were made is not given here. The list is a sample of the results. Measured potencies and affinities stand elsewhere.

A short description of this assay: C. difficile growth inhibition, confirmation, 4-point retest (AID 1224921).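 Further: plate controls were DMSO wells for no effect and levofloxacin 16 µg/mL wells for full effect.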 As to conditions: Clostridioides difficile clinical isolate growth, OD600, 24 h, stronger effect = lower value; at 30 µM unless noted.
On to `CCC(=O)Nc1ccc2c(c1)C(=O)N(C)C[C@@H](OC)[C@@H](C)CN(C(=O)CN1CCOCC1)[C@H](C)CO2`, for which the max activity was 18.1% (inactive).
Turning to `CCCN1C[C@H](C)[C@H](OC)CN(C)C(=O)c2cc(NC(=O)c3cccc(OC)c3)ccc2OC[C@@H]1C`, the max activity was -8.29% [at 0.5 µM] (inactive).
In the case of `C[C@H](CO)N1C[C@H](C)[C@@H](CN(C)Cc2ccc3c(c2)OCO3)Oc2ccc(NC(=O)Nc3ccc4c(c3)OCO4)cc2C1=O`, the max activity is -9.66% [at 8 µM] (inactive).
As to `C[C@H](CO)N1C[C@H](C)[C@@H](CN(C)S(=O)(=O)CC(F)(F)F)OCc2ccccc2-c2c(n(C)c3ccccc23)C1=O`, the max activity is 24.2% (inactive).
`CC(C)CC#Cc1ccc2c(c1)O[C@@H](CN(C)Cc1ccncc1)[C@H](C)CN([C@H](C)CO)S2(=O)=O`: the max activity was 18.2% [at 8 µM] (inactive).
Regarding `C[C@@H]1CN([C@@H](C)CO)S(=O)(=O)c2ccc(C#CCC3CCCC3)cc2O[C@H]1CN(C)C(=O)CC1CC1`, the max activity is -15.8% [at 1.95 µM] (inactive).
As to `O=C(C[C@H]1CC[C@H](NC(=O)CCN2CCCCC2)[C@H](CO)O1)Nc1nccs1`, the max activity was -18.1% [at 8 µM] (inactive).
With `C[C@@H]1CN([C@@H](C)CO)C(=O)c2cc(C#CC3CCCCC3)cnc2O[C@H]1CN(C)Cc1cccnc1`, the max activity was 21.1% (inactive).
For `CC(=O)N(C)C[C@@H]1Oc2ncc(C#Cc3ccc(F)cc3)cc2C(=O)N([C@@H](C)CO)C[C@H]1C` the value was 24.8% (inactive); for `C[C@H](O)C#Cc1cnc2c(c1)C(=O)N([C@@H](C)CO)C[C@H](C)[C@H](CN(C)Cc1ccc(-c3ccccc3)cc1)O2`, 31.6% (inactive).
Consider `COc1ccc(C#Cc2cnc3c(c2)C(=O)N([C@@H](C)CO)C[C@H](C)[C@@H](CN(C)CC2CCOCC2)O3)cc1`, for which the max activity is 8.65% [at 8 µM] (inactive).
Regarding `C[C@@H]1CN([C@@H](C)CO)C(=O)c2cc(C#CC3CCCCC3)cnc2O[C@@H]1CN(C)Cc1cccnc1`, the max activity is 58.9% (inactive).
Turning to `CCCNC(=O)N(C)C[C@H]1Oc2ncc(C#CCc3ccccc3)cc2C(=O)N([C@@H](C)CO)C[C@@H]1C`, the max activity is 16.1% (inactive).
With `CCCN1C[C@@H](C)[C@@H](OC)CN(C)C(=O)c2cc(NC(=O)c3cccc(F)c3)ccc2OC[C@H]1C`, the max activity was -11.3% [at 1.95 µM] (inactive).
In the case of `CO[C@@H]1CN(C)C(=O)c2cc(NC(C)=O)ccc2OC[C@@H](C)N(C(=O)c2ccccn2)C[C@@H]1C`, the max activity was -15.1% [at 8 µM] (inactive).
For the compound `C[C@H]1CN([C@@H](C)CO)C(=O)Cc2cc(NS(=O)(=O)c3cccs3)ccc2O[C@@H]1CN(C)Cc1ccc(Cl)c(Cl)c1`, the max activity was 33.5% [at 8 µM] (inactive).
Take `COc1ccc(NC(=O)Nc2ccc3c(c2)[C@H]2C[C@H](CC(=O)N[C@@H](C)c4ccccc4)O[C@@H](CO)[C@H]2O3)cc1`: the max activity is -8.28% [at 2.1 µM] (inactive).
For `Cc1ccccc1S(=O)(=O)N1[C@H](CO)[C@@H](c2ccc(C#CC3CC3)cc2)[C@@H]1C#N` the value was 34.7% (inactive).
As for `COc1ccccc1C#Cc1ccc([C@H]2[C@@H](C#N)N(C(=O)C3CC3)[C@H]2CO)cc1`, the max activity is 22.1% [at 8 µM] (inactive).
`O=C(C[C@@H]1CC[C@@H](NC(=O)Nc2cc(F)ccc2F)[C@H](CO)O1)NCc1ccc2c(c1)OCO2`: the max activity is 8.77% (inactive).
For `CO[C@@H]1CN(C)C(=O)c2ccc(NS(=O)(=O)c3cn(C)cn3)cc2OC[C@@H](C)N(Cc2ccc(C(F)(F)F)cc2)C[C@H]1C`, the max activity was 35.5% [at 8 µM] (inactive).
For `CO[C@@H]1CN(C)C(=O)c2cc(NS(=O)(=O)c3cn(C)cn3)ccc2OC[C@@H](C)N(Cc2ccc(C(F)(F)F)cc2)C[C@H]1C` the value was 43.6% (inactive); for `C[C@@H]1CCCCO[C@@H](CN(C)S(=O)(=O)c2cn(C)cn2)[C@H](C)CN([C@H](C)CO)C(=O)c2cc(NS(=O)(=O)c3ccccc3)ccc2O1`, -10.5% [at 0.5 µM] (inactive); for `C[C@@H]1CN([C@H](C)CO)C(=O)c2cc(NC(=O)Nc3cccc4ccccc34)ccc2O[C@@H](C)CCCCO[C@H]1CN(C)S(=O)(=O)c1cn(C)cn1`, 30.5% [at 35 µM] (inactive).
Then `CO[C@@H](CN(C)S(=O)(=O)c1ccc(C)cc1)[C@H](C)CN(C(=O)Nc1ccccc1F)[C@@H](C)CO`, with -7.73% [at 8 µM] (inactive); and `CO[C@H]1CN(C)C(=O)c2cc(NC(=O)c3cccc(F)c3)ccc2OC[C@H](C)N(C(C)=O)C[C@@H]1C`, with -4.07% [at 1.95 µM] (inactive); and `C[C@@H]1CN([C@H](C)CO)S(=O)(=O)c2ccc(C3=CCCCC3)cc2O[C@@H]1CN(C)Cc1ccncc1`, with 19.4% (inactive).
For `COc1ccc(S(=O)(=O)Nc2ccc3c(c2)OC[C@@H](C)N(C)C[C@@H](C)[C@H](OC)CN(C)C3=O)cc1` the value was -9.73% [at 1.95 µM] (inactive).
For `C[C@@H]1CN([C@H](C)CO)C(=O)Cc2cc(NS(C)(=O)=O)ccc2O[C@@H]1CN(C)Cc1ccc(-c2ccccc2)cc1`, the max activity was 52.1% (inactive).
In the case of `O=C(C[C@@H]1C[C@@H]2c3cc(NC(=O)Nc4ccc(C(F)(F)F)cc4)ccc3O[C@@H]2[C@H](CO)O1)NCc1ccccn1`, the max activity was -9.23% [at 1.95 µM] (inactive).
As to `CCCC(=O)Nc1ccc2c(c1)OC[C@@H](C)N(CCc1ccccc1)C[C@H](C)[C@H](OC)CN(C)C2=O`, the max activity was -4.85% [at 1.95 µM] (inactive).
`C[C@H](CO)N1C[C@H](C)[C@H](CN(C)Cc2cccnc2)Oc2cc(C3=CCCCC3)ccc2S1(=O)=O`: the max activity was 37% (inactive).
`O=C(C[C@H]1C[C@H]2c3cc(NC(=O)Nc4ccc(F)cc4)ccc3O[C@H]2[C@@H](CO)O1)NC1CCCC1`: the max activity was -13.7% [at 8 µM] (inactive).
Then `C[C@@H]1CN([C@H](C)CO)C(=O)c2ccccc2-c2ccccc2CO[C@@H]1CN(C)S(=O)(=O)c1ccsc1`, with 12% [at 1.95 µM] (inactive).
In the case of `COc1ccc(S(=O)(=O)Nc2ccc3c(c2)CC(=O)N([C@@H](C)CO)C[C@@H](C)[C@H](CN(C)CC2CCCCC2)O3)cc1`, the max activity is 25.5% (inactive).
